According to PubChem BioAssay (EPA / NIEHS):
Results filed as inconclusive are left out. Calls of active or inactive are those of the source. Rule for the calls: active = hit-call score of the fitted dose curve at least 0.9, where 1 is the maximum; inconclusive = response in the unintended direction; inactive = score below 0.9.

Target: human Matrix Metalloproteinase-3 (MMP3), MMP3 (gene 4314) (UniProt P08254)
Assay: NVS_ENZ_hMMP3: NovaScreen (NVS) Enzymatic Assay for human Matrix Metalloproteinase-3 (MMP3) (AID 2283185)
In short: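 Cell-free recombinant human MMP3 activity, fluorescence intensity read 1 h after dosing. Primary screen duplicate at 25 uM, actives retested in concentration series; loss of signal vs DMSO baseline.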

Chain of human Matrix Metalloproteinase-3 (MMP3), MMP3 (gene 4314) (P08254 whole entry, looked up): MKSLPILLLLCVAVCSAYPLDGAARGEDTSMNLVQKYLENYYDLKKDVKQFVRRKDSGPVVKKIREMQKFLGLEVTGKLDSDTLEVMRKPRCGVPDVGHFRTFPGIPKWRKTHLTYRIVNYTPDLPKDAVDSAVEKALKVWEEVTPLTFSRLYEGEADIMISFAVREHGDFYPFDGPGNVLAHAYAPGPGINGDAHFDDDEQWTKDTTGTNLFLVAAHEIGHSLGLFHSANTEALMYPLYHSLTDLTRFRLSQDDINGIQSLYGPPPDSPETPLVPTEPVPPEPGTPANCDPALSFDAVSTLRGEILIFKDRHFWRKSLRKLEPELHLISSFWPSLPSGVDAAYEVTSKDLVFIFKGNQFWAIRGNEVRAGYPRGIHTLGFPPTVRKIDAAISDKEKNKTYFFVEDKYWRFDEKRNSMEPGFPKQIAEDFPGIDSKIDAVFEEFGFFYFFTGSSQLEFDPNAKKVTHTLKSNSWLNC

| SMILES | AC50 | outcome |
| --- | --- | --- |
| c1ccc2c(c1)-c1cccc3cccc-2c13 | 5.24 µM (active) | – |
| Clc1ccc(Cl)c(Cl)c1 | – | inactive |
| ClCCOCCCl | – | inactive |

Target: human p21 Activated Kinase 4 (PAK4), PAK4 (gene 10298) (UniProt O96013)
Sequence (O96013 whole entry, looked up): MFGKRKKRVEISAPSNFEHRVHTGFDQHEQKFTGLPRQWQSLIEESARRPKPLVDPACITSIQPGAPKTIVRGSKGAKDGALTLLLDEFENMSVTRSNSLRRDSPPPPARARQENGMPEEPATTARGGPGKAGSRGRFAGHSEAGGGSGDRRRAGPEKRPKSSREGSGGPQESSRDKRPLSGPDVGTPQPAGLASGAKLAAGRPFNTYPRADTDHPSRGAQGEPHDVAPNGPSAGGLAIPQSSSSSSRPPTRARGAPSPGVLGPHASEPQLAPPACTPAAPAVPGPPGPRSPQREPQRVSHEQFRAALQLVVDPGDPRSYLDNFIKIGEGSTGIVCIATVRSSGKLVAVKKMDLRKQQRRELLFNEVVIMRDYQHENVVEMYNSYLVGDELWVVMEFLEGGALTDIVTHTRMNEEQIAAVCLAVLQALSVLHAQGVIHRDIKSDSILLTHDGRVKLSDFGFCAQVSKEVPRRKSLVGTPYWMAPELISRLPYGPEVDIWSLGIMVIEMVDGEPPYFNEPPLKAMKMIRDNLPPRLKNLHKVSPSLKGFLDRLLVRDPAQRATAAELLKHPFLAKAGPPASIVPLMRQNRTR
Assay: NVS_ENZ_hPAK4: NovaScreen (NVS) Enzymatic Assay for human p21 Activated Kinase 4 (PAK4) (AID 2283189)
In short: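 Cell-free recombinant human PAK4 activity assay; fluorescent substrate and product separated by electrophoretic mobility shift, read 1 h after dosing. Initially tested in duplicate at 25 uM, relative to DMSO baseline.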

| SMILES | outcome |
| --- | --- |
| Cn1cc(-c2ccccc2)c(=O)c(-c2cccc(C(F)(F)F)c2)c1 | inactive |
| C[C@]12C=CC3=C4CCC(=O)C=C4CC[C@H]3[C@@H]1CC[C@@H]2O | inactive |
| Cc1cc(N=Nc2ccccc2C)ccc1N | inactive |
| COc1cc(C=O)cc2c1[C@H](COC(N)=O)[C@]1(OC(C)=O)ON2C[C@H]2[C@@H]1N2C(C)=O | inactive |

Target: human Matrix Metalloproteinase-9 (MMP9), MMP9 (gene 4318) (UniProt P14780)
Sequence (P14780 whole entry, looked up): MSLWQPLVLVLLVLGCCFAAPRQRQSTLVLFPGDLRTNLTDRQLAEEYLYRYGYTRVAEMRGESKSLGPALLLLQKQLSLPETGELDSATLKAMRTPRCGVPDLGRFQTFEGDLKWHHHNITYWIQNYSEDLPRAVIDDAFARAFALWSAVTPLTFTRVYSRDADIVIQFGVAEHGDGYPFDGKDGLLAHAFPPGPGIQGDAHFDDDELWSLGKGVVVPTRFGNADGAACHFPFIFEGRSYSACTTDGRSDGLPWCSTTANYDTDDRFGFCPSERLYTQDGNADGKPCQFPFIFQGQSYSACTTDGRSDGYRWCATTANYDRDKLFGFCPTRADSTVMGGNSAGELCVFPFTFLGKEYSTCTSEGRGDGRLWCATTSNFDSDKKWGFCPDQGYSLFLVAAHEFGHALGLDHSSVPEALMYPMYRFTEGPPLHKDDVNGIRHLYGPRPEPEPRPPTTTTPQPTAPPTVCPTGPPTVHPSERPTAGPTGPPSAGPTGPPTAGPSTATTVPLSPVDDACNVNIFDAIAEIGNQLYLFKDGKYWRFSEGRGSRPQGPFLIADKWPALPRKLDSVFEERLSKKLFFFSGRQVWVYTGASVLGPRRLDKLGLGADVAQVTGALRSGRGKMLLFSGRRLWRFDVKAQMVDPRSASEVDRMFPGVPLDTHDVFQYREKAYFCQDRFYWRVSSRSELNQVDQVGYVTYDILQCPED
Assay: NVS_ENZ_hMMP9: NovaScreen (NVS) Enzymatic Assay for human Matrix Metalloproteinase-9 (MMP9) (AID 2283190);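 note: cell-free recombinant MMP9 protease activity read by fluorescent substrate signal; active means inhibition seen as loss of fluorescence signal versus DMSO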
In short: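 Extracted enzyme, fluorescent substrate, 1 h post-dose read. Single conc 25 uM in duplicate, then concentration series for actives. Activity = signal loss relative to DMSO negative control.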

| SMILES | outcome | AC50 |
| --- | --- | --- |
| O=Cc1ccco1 | inactive | – |
| CCCCCOC(=O)c1ccccc1C(=O)OCCCCC | – | 12.6 µM (active) |
| c1ccc(C2CO2)cc1 (stereo not drawn) | inactive | – |
| Clc1ccc(C(c2ccc(Cl)cc2)C(Cl)(Cl)Cl)cc1 | inactive | – |
| C1=Cc2cccc3cccc1c23 | inactive | – |

Target: human Phosphodiesterase 4A1 (PDE4A1), PDE4A (gene 5141) (UniProt P27815)
Sequence (P27815 whole entry, looked up): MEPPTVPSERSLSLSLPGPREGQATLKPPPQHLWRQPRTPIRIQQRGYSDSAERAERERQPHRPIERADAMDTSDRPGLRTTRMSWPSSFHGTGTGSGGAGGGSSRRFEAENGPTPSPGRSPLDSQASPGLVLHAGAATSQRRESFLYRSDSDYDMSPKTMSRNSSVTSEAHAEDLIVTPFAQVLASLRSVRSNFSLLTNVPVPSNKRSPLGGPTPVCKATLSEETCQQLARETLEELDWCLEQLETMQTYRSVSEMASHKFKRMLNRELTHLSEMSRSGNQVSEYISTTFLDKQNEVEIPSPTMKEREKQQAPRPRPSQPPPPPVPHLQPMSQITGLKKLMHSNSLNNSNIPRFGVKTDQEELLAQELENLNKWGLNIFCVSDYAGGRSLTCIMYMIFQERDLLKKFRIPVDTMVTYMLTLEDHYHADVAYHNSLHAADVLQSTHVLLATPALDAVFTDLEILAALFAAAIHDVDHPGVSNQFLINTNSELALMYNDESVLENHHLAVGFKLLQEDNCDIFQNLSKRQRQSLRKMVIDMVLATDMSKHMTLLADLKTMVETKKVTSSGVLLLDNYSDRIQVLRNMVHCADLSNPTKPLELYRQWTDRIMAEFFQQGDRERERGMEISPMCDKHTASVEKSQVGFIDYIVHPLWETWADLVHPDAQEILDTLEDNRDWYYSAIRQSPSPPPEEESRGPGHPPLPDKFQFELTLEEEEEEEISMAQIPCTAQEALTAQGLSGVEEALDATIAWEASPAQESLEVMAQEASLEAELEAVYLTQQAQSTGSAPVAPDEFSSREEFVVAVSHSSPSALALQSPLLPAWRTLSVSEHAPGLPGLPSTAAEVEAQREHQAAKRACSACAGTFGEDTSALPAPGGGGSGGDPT
Assay: NVS_ENZ_hPDE4A1: NovaScreen (NVS) Enzymatic Assay for human Phosphodiesterase 4A1 (PDE4A1) (AID 2283191)
In short: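 Cell-free recombinant human PDE4A1 with fluorescent substrate; product separated by electrophoretic mobility shift, 1 h. Screened at 25 uM, then up to 50 uM in concentration-response; loss of signal fitted against DMSO.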

| SMILES | outcome |
| --- | --- |
| CS(=O)(=O)NC(=O)c1cc(Oc2ccc(C(F)(F)F)cc2Cl)ccc1[N+](=O)[O-] | inactive |
| CC(C)(C)OOC(C)(C)CCC(C)(C)OOC(C)(C)C | inactive |
| CN(C)c1ccc(C(=O)c2ccc(N(C)C)cc2)cc1 | inactive |

Target: human Phosphodiesterase 5 (PDE5), PDE5A (gene 8654) (UniProt O76074)
Assay: NVS_ENZ_hPDE5: NovaScreen (NVS) Enzymatic Assay for human Phosphodiesterase 5 (PDE5) (AID 2283194)
In short: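 Recombinant human PDE5 with specific substrate, read 1 h after dosing by fluorescence with electrophoretic mobility-shift separation of substrate and product. Initial single-concentration duplicate screen at 25 uM, actives followed in concentration series; loss of activity versus DMSO.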

| SMILES | AC50 | outcome |
| --- | --- | --- |
| C[C@]12C=CC3=C4CCC(=O)C=C4CC[C@H]3[C@@H]1CC[C@@H]2O | 25 µM (active) | – |
| CCCCC(CC)COC(=O)c1ccc(C(=O)OCC(CC)CCCC)c(C(=O)OCC(CC)CCCC)c1 (stereo not drawn) | – | inactive |
| c1ccc(C2CO2)cc1 (stereo not drawn) | – | inactive |
| CN(C)c1ccc(C(=O)c2ccc(N(C)C)cc2)cc1 | 29.1 µM (active) | – |

Target: PPP2CA (gene 5515) (UniProt P67775)
Sequence (P67775 whole entry, looked up): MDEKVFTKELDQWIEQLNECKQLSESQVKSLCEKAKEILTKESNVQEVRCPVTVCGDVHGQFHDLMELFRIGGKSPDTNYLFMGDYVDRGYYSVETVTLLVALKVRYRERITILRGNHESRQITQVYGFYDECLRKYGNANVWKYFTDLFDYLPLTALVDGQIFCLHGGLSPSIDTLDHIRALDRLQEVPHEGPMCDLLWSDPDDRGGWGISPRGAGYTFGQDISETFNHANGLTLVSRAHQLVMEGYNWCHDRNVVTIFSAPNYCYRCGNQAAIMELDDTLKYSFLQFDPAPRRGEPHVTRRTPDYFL
Assay: NVS_ENZ_hPPP2CA: NovaScreen (NVS) Enzymatic Assay for human Protein Phosphatase 2 Aatalytic subunit Alpha (PPP2CA) (AID 2283199)
In short: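 Recombinant human PPP2CA with fluorescent substrate; product separated from substrate by electrophoretic mobility shift, read 1.33 h after dosing. Duplicate single-point at 25 uM, then singleton concentration-response up to 50 uM; loss of signal versus DMSO.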

| SMILES | outcome |
| --- | --- |
| CCC12COCN1COC2 | inactive |
| Nc1ccc([N+](=O)[O-])cc1 | inactive |
| CC(C)(OOC(C)(C)c1ccccc1)c1ccccc1 | inactive |
| Clc1ccc(Cl)c(Cl)c1 | inactive |
